The list is not random: actives were taken first. Their share in the collection is about 1%.
Cdc25B inh: inhibitors of Cdc25B phosphatase catalytic domain, primary screen, biochemical, OMFP fluorescence. 65,000 tested, 0.1% active. inhibition, %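 (compounds tested at 10 µM final in the well)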. recombinant Cdc25B, OMFP fluorescence Ex485/Em525. AID 368, 2006; in the data active = inhibition above about 50%
HePTP inhibitor: inhibitors of human HePTP phosphatase, primary screen, biochemical, absorbance, leukemia target. recombinant HePTP phosphatase activity, OD absorbance. inhibition, % at 20 µM. 110,000 tested, 0.64% active. AID 521, 2006; in the data active = inhibition above about 50%; inconclusive = no clear call, values can overlap the other calls;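 note: plate controls were vehicle for no effect and reference inhibitor for full effect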
DUSP1 inh: MKP-1 phosphatase inhibitors, primary screen, biochemical, in vitro; recombinant MKP-1, OMFP hydrolysis fluorescence; inhibition, %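 (compounds tested at a single concentration somewhere between 10 and 100 µM)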; 65,000 tested, 0.15% active;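 active = inhibition above about 50%, limit read from the data; inconclusive = inhibition over screen mean plus 3 SD, below that limit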;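 note: 0% = DMSO max control wells and 100% = wells with enzyme stopped by NaOH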
Target sequence (P28562 whole entry, looked up): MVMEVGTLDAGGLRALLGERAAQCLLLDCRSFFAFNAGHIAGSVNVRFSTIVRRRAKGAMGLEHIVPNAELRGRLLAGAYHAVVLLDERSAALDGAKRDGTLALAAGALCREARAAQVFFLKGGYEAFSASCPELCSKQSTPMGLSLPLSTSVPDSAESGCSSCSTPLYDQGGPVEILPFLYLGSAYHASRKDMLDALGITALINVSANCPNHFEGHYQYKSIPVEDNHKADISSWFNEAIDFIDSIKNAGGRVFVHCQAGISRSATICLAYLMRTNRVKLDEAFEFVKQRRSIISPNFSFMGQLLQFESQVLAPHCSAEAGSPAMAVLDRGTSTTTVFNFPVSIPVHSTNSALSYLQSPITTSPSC
BAP1 block: inhibitors of BAP1 deubiquitinase, primary screen, biochemical, Ub-AMC fluorescence, kinetic; Ubiquitin carboxyl-terminal hydrolase BAP1 (Homo sapiens), Q92560; recombinant BAP1, Ub-AMC hydrolysis fluorescence kinetic; stronger effect = lower value; calls only at 20 µM; 72,000 tested, 0.48% active; AID 436, 2006;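 active = activity remaining at or below 50% of control, provided the compound also passes the data quality filters; inactive = the rest, including low values that fail the filters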;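 note: 100% = DMSO wells rate and 0% = substrate alone blank rate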
Ec RNAP inh: E. coli RNAP inhibitors, biochemical | DNA-directed RNA polymerase subunit beta (Escherichia coli (strain K12)), P0A8V2 | E. coli RNA polymerase, fluorescence transcription assay | inhibition, %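 (tested at 10 µM)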 | 62,000 tested, 0.2% active; in the data active = inhibition above about 20%;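 note: 0% = enzyme without compound and 100% = no enzyme blank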
TNAP act mid DEA: human TNAP enzyme activators, primary screen, biochemical, luminescent, intermediate phosphate acceptor level. 64,000 tested, under 10 active. activation factor at 20 µM. purified TNAP, CDP-star luminescence, 100 mM DEA, 30 min; stronger effect = higher value; scale: 0 levamisole-inhibited, 1 vehicle-only enzyme. AID 813, 2007. Alkaline phosphatase, tissue-nonspecific isozyme (Homo sapiens), P05186;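 active = activation factor of at least 2 at 20 µM, relative to controls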
BAP1 inh conf: BAP1 deubiquitinase inhibitors, hit retest, confirmation, orthogonal assay, biochemical, Ub-ethyl ester substrate, HPLC readout | shares compounds with BAP1 block | % of control activity, % at 20 µM | purified BAP1, Ub-ethyl ester hydrolysis; stronger effect = lower value | 310 tested, 8% active;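 active = percent of control activity at or below 60%; inconclusive = HPLC trace unusable from injection failure or solvent front hiding peaks; inactive = the rest, plus ubiquitin peak ratio over a set limit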
Active calls of the source: *; i = inactive; ? = inconclusive; · = no result given; + = active, no number.

SMILES	Cdc25B inh	HePTP inhibitor	DUSP1 inh	BAP1 block	Ec RNAP inh	TNAP act mid DEA	BAP1 inh conf
CCOC(=O)C1=C(C)NC(C)=C(C(=O)OC)C1c1cc(Cl)cc(Cl)c1OC (stereo not drawn)	·	-26	·	·	·	·	·
Cc1cc(C)cc(NC2=NC3(CCCCC3)N=C(N)N2)c1	-5	12	-3	i	7	1.2	·
Cc1cc(C)cc(CC2CC(=O)N(c3cc(C)on3)C2=O)c1 (stereo not drawn)	-30	0	1	i	6	1	·
CNC(=O)c1cc(-c2ccc(OC)cc2)nc2ccccc12	·	6	·	·	·	·	·
O=C(Nc1ccc(N2CCN(C(=O)c3ccco3)CC2)c(Cl)c1)c1c(F)c(F)c(F)c(F)c1F	-8	0	9	+	12	0.9	?
O=C1NC(=S)N/C1=C\c1ccc(-c2cccc([N+](=O)[O-])c2)o1	·	5	·	·	·	·	·
CCOP(=O)(OCC)C(Nc1ccc([N+](=O)[O-])cc1)c1c[nH]c2ccccc12 (stereo not drawn)	·	6	·	·	·	·	·
CCCCOc1ccc(NC2=NC3(CCCC3)N=C(N)N2)cc1	0	3	0	+	8	1.3	98
O=c1cc(-c2ccc([N+](=O)[O-])cc2)nc2cc(-c3ccc(F)cc3)[nH]n12	·	12	·	·	·	·	·
COc1cccc(CN(Cc2ccco2)C(c2ccc(F)cc2)c2nnnn2C(C)(C)C)c1 (stereo not drawn)	-12	7	-10	+	7	0.9	71
Cc1cc(C(=O)Nc2ccc3ncccc3c2)ccc1[N+](=O)[O-]	·	-1	·	·	·	·	·
O=C(NCc1ccco1)c1cc2n(n1)C(C(F)(F)F)CC(c1ccc(Br)cc1)N2 (stereo not drawn)	5	3	0	+	10	0.8	?
CCOC(=O)c1[nH]c(C)c(C(=O)Nc2cc(OC)ccc2OC)c1C	0	-16	1	i	3	0.9	·
N#Cc1c(/N=C/c2ccco2)oc(-c2ccccc2)c1-c1ccccc1	-4	0	-10	+	3	0.9	?
O=c1[nH]c(-c2ccc(-c3ccc(F)cc3)o2)nc2sc3c(c12)CCCC3	·	10	·	·	·	·	·
COc1c(Cl)cc(-c2nc3cc(NC(=O)C(C)C)ccc3o2)cc1Cl	·	-18	·	·	·	·	·
Cc1ccc(-c2nc3ccccc3[nH]2)cc1NC(=O)c1ccco1	4	10	4	i	3	0.9	·
CCn1c(=NC(=O)c2ccc(N3C(=O)CCC3=O)cc2)sc2c(OC)ccc(OC)c21	1	18	?	+	9	0.9	117
Clc1ccc(N2CCN(/N=C\C=C\c3ccccc3)CC2)cc1	·	-4	·	·	·	·	·
N#C/C(=C\c1ccc[nH]1)Sc1nc2ccccc2s1	-5	8	5	+	1	0.8	86
CCOC(=O)c1oc2ccc3c(c2c1C)C(=O)CC1(CCN(C(=O)OCC)CC1)O3	-15	0	29	+	-3	1	84
CSc1ccc(C2C(C#N)=C(N)Oc3c2ccc(=O)c2c(C)oc(C)c32)cc1 (stereo not drawn)	37	7	40	+	4	0.8	118
CC(=O)Nc1ccc(S(=O)(=O)NNc2ccccc2)cc1	·	-6	·	·	·	·	·
C=CCn1cc(C(=O)NCc2ccco2)c(=O)c2cc(S(=O)(=O)N3CCCCCC3)ccc21	-5	1	34	+	6	0.9	97
O=C(Nc1cccc(-c2nc3ccccc3[nH]2)c1)c1cccc(NC(=O)c2ccco2)c1	-2	14	10	+	9	0.9	135
COc1ccccc1NC(=O)C(=O)N/N=C/c1cccc(OC)c1OC	·	2	·	·	·	·	·
